Assay results from the supplement of paper PMC4962491.
± gives the standard deviation of the averaged measurements.

Tested on: FaDu
Test: mitochondrial oxygen consumption rate normalised to cell number, Z score vs plate DMSO wells; higher = higher oxygen consumption (negative = OCR reduction)
Details: treatment time 24 h, assay medium: 5 mM glucose, 5 mM pyruvate, 4 mM glutamine
Experimental: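 Secondary screen: FaDu cells were incubated 24 h with the top 130 primary hits at 0.08, 0.4, 2 or 10 uM. Mitochondrial-specific OCR (basal minus antimycin A) was measured on a Seahorse XF96 in medium with 5 mM glucose, 5 mM pyruvate and 4 mM glutamine and normalised to Hoechst cell number. OCR score = (OCR - mean of plate DMSO wells) / SD of plate DMSO wells. Three repeats.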
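Also: compound exposure in DMEM (4 mM L-glutamine, 5 mM glucose), antimycin A injected at 2 µM after the basal reading and its residual OCR subtracted from basal.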

SMILES | mitochondrial oxygen consumption rate normalised (0.08 µM) | mitochondrial oxygen consumption rate normalised (0.4 µM) | mitochondrial oxygen consumption rate normalised (2 µM) | mitochondrial oxygen consumption rate normalised (10 µM)
Cc1c2oc3c(C)ccc(C(=O)N[C@@H]4C(=O)N[C@H](C(C)C)C(=O)N5CCC[C@H]5C(=O)N(C)CC(=O)N(C)[C@@H](C(C)C)C(=O)O[C@@H]4C)c3nc-2c(C(=O)N[C@@H]2C(=O)N[C@H](C(C)C)C(=O)N3CCC[C@H]3C(=O)N(C)CC(=O)N(C)[C@@H](C(C)C)C(=O)O[C@@H]2C)c(N)c1=O | -3.2 ± 1.3 | -7.48 ± 0.36 | -9.57 ± 0.5 | 
COc1cc([C@@H]2c3cc4c(cc3[C@@H](O[C@@H]3O[C@@H]5CO[C@@H](c6cccs6)O[C@H]5[C@H](O)[C@H]3O)[C@H]3COC(=O)[C@H]23)OCO4)cc(OC)c1O [Teniposide] | 0.487 ± 1.3 | 0.0174 ± 0.54 |  | 
COc1cc([C@@H]2c3cc4c(cc3[C@@H](O[C@@H]3O[C@@H]5CO[C@@H](c6cccs6)O[C@H]5[C@H](O)[C@H]3O)[C@H]3COC(=O)[C@H]23)OCO4)cc(OC)c1O |  |  | -7.82 ± 1.4 | 
COc1ccc(C[C@H](N)C(=O)N[C@H]2[C@@H](O)[C@H](n3cnc4c(N(C)C)ncnc43)O[C@@H]2CO)cc1 | -1.29 ± 1.7 | -0.131 ± 0.75 | -3.4 ± 2.1 | 
CCN(CC)CCCC(C)Nc1ccnc2cc(Cl)ccc12 (stereo not drawn) | 0.223 ± 1.1 | 1.56 ± 0.35 | -0.792 ± 0.8 | 0.482 ± 1.1
CC[C@@]1(O)C(=O)OCc2c1cc1n(c2=O)Cc2cc3c(CN(C)C)c(O)ccc3nc2-1 |  |  | -1.46 ± 1.6 | 
N[C@@H](Cc1ccc(O)c(O)c1)C(=O)O | 0.0621 ± 1.8 | 0.345 ± 0.69 | 1.31 ± 0.9 | 0.522 ± 2
O=C(O[C@H]1CN2CCC1CC2)N1CCc2ccccc2[C@@H]1c1ccccc1 | 1.08 ± 2.1 | 0.729 ± 0.44 | 0.566 ± 1.2 | -0.974 ± 1.9
C=CCOC(Cn1ccnc1)c1ccc(Cl)cc1Cl (stereo not drawn) | -0.655 ± 2.4 | 0.416 ± 2.9 | -0.3 ± 1.2 | -0.245 ± 0.57
Cc1cc(CC(C)CC(C)(C)C)n(O)c(=O)c1 (stereo not drawn) | 0.0907 ± 1.2 | 0.402 ± 0.1 | -4.87 ± 1.5 | 
C[C@@H]1O[C@@H](OC[C@H]2O[C@@H](Oc3c(-c4ccc(O)c(O)c4)oc4cc(O)cc(O)c4c3=O)[C@H](O)[C@@H](O)[C@@H]2O)[C@H](O)[C@H](O)[C@H]1O | 0.0147 ± 1.7 | 1.67 ± 0.68 | -0.481 ± 2.6 | 1.74 ± 2.4
Cc1cc(C(C)(C)CC(C)(C)C)ccc1OCCOCC[N+](C)(C)Cc1ccccc1 | -1.05 ± 0.63 | 0.588 ± 0.44 | -5.29 ± 1.2 | -12.6 ± 0.23
CCCCCCCCCCCCCCCC[N+](C)(C)C | 0.46 ± 0.86 | -0.326 ± 1 | -10.1 ± 0.48 | 
CCN(CC)CCOC(=O)C(c1ccccc1)C1CCCCC1 (stereo not drawn) | 0.349 ± 1.2 | 1.06 ± 1 | 1.23 ± 0.9 | 1.37 ± 1.6
CC(=O)[C@H]1CC[C@H]2[C@@H]3CCC4=CC(=O)CC[C@]4(C)[C@H]3CC[C@]12C | -0.339 ± 1.3 | 0.321 ± 0.92 | -0.631 ± 1.3 | -1.18 ± 0.26
CCCCCCCCNC(C)C(O)c1ccc(SC(C)C)cc1 (stereo not drawn) | 0.0353 ± 1.1 | -0.376 ± 0.59 | 0.293 ± 1.8 | -7.88 ± 0.64
CCCCCCCCCCCCC[N+](C)(C)Cc1ccccc1 | -1.59 ± 1.3 | -3.65 ± 1.3 | -11.5 ± 0.21 | 
COc1cccc2c1C(=O)c1c(O)c3c(c(O)c1C2=O)C[C@@](O)(C(C)=O)C[C@@H]3O[C@H]1C[C@H](N)[C@H](O)[C@H](C)O1 | 1.45 ± 1.5 | -2.21 ± 0.4 | -6.3 ± 0.54 | 
CN(C)c1ccc(C(=C2C=CC(=[N+](C)C)C=C2)c2ccc(N(C)C)cc2)cc1 | -0.504 ± 1.3 | -6.33 ± 1.1 | -13.3 ± 0.17 | 
CCCCCCCCCc1ccc(OCCOCCOCCOCCOCCOCCOCCOCCOCCO)cc1 | 0.0515 ± 1 | 0.101 ± 0.62 | -3.38 ± 0.78 | -7.69 ± 0.55
CCOc1ccc2nc3cc(N)ccc3c(N)c2c1 | -0.404 ± 1.3 | 0.17 ± 0.56 | -3.32 ± 0.28 | -6.87 ± 0.83
CN(C)c1ccc2nc3ccc(=[N+](C)C)cc-3sc2c1 | 0.933 ± 1.1 | 1.47 ± 0.68 | -2.4 ± 1.5 | -2.94 ± 3.9
O=c1cc[nH]c(=S)[nH]1 | -0.646 ± 1.9 | 1.11 ± 0.98 | -0.279 ± 2.5 | 0.14 ± 2.1
COc1ccc2c(c1)c(CC(=O)O)c(C)n2C(=O)c1ccc(Cl)cc1 | -1.16 ± 1.6 | -0.0955 ± 0.33 | 0.286 ± 1.6 | -0.792 ± 1.6
CCN(CC)C(=O)c1cccnc1 | 0.606 ± 0.97 | -0.942 ± 0.098 | -1.02 ± 1.1 | -1.48 ± 0.69
C#C[C@]1(O)CC[C@H]2[C@@H]3CCC4=CC(=O)CC[C@@H]4[C@H]3CC[C@@]21CC | 0.538 ± 0.4 | 1.49 ± 0.65 | 1.15 ± 0.96 | 1.62 ± 1.1
CCCCCCc1ccc(O)cc1O.Nc1c2ccccc2nc2ccccc12 | -0.393 ± 1.3 | -0.59 ± 2.2 | -2.14 ± 1.1 | -6.38 ± 0.68
